Activity calls are given as the source filed them. The calls were made as follows: active = hit-call score of the fitted dose curve at least 0.9, where 1 is the maximum; inactive = score below 0.9.
Key:
Conditions in all cases: mRNA level, 48 h; actives raise or lower the signal
[1] = read-out: Keratin 19 (KRT19), KRT19 (gene 3880); assay: LTEA_HepaRG_KRT19: Life Technologies and Expression Analysis (LTEA) Assay for Keratin 19 (KRT19) using HepaRG (AID 2283512)
Outline: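 Differentiated HepaRG cells in serum-free induction medium, exposed 48 h in duplicate to 8 half-log concentrations up to 100 uM in 0.5% DMSO. KRT19 mRNA by qRT-PCR, normalized to ACTB, GAPDH, POLR2A; bidirectional fit vs DMSO.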

[2] = read-out: JUN Transcription Factor, JUN (gene 3725); assay: LTEA_HepaRG_JUN: Life Technologies and Expression Analysis (LTEA) Assay for JUN Transcription Factor using HepaRG (AID 2283513)
Outline: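 Gene-expression endpoint: JUN mRNA (qRT-PCR, normalized to three reference genes) in HepaRG cultures treated 48 h with chemicals, duplicate wells, 100 uM maximum with half-log dilutions; bidirectional fitting relative to 0.5% DMSO.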

[3] = read-out: Lipase C (LIPC), LIPC (gene 3990); assay: LTEA_HepaRG_LIPC: Life Technologies and Expression Analysis (LTEA) Assay for Lipase C (LIPC) using HepaRG (AID 2283514)
Outline: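 LIPC expression was quantified by qRT-PCR against three housekeeping genes (ACTB, GAPDH, POLR2A). Differentiated human HepaRG cells received eight half-log doses (top 100 uM, 0.5% DMSO) in duplicate for 48 h; fitting bidirectional relative to DMSO.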

[4] = read-out: Lipoprotein lipase (LPL), LPL (gene 4023); assay: LTEA_HepaRG_LPL: Life Technologies and Expression Analysis (LTEA) Assay for Lipoprotein lipase (LPL) using HepaRG (AID 2283515)
Outline: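 LPL transcript levels quantified by TaqMan qRT-PCR against three housekeeping genes after 48 h chemical treatment of HepaRG cells. Eight-point half-log series from 100 uM in 0.5% DMSO, tested in duplicate; bidirectional fitting versus vehicle.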

[5] = read-out: MicroRNA 122 (MIR122), gene 406906; assay: LTEA_HepaRG_MIR122: Life Technologies and Expression Analysis (LTEA) Assay for MicroRNA 122 (MIR122) using HepaRG (AID 2283516); also: the transcript read is the microRNA miR-122
Outline: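 Changes in transcript abundance, up or down relative to 0.5% DMSO vehicle, were scored after 48 h chemical treatment of HepaRG cells (maximum 100 uM). Quantification used TaqMan qRT-PCR normalized to housekeeping genes.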

[6] = read-out: matrix metalloproteinase-10 (MMP10), MMP10 (gene 4319); assay: LTEA_HepaRG_MMP10: Life Technologies and Expression Analysis (LTEA) Assay for matrix metalloproteinase-10 (MMP10) using HepaRG (AID 2283517)
Outline: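 Expression measured by TaqMan qRT-PCR with ACTB/GAPDH/POLR2A normalisation after 48 h chemical exposure of HepaRG cells. Eight half-log concentrations, top 100 uM, 0.5% DMSO vehicle, duplicates; gain or loss fitted against vehicle.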

[7] = read-out: MYC, MYC (gene 4609); assay: LTEA_HepaRG_MYC: Life Technologies and Expression Analysis (LTEA) Assay for MYC using HepaRG (AID 2283518)
Outline: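 Differentiated HepaRG cells exposed 48 h in serum-free induction medium to 8 concentrations (top 100 uM, half-log steps; 0.5% DMSO), duplicate. MYC mRNA measured by Fluidigm qRT-PCR, normalized to ACTB, GAPDH, POLR2A; bidirectional fit versus DMSO.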

[8] = read-out: matrix metalloproteinase-3 (MMP3), MMP3 (gene 4314); assay: LTEA_HepaRG_MMP3: Life Technologies and Expression Analysis (LTEA) Assay for matrix metalloproteinase-3 (MMP3) using HepaRG (AID 2283519)
Outline: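 Fluidigm-based TaqMan qRT-PCR, normalized to ACTB, GAPDH and POLR2A and fitted bidirectionally versus 0.5% DMSO, measured transcript levels. Treatment: duplicate 48 h exposures of HepaRG cells, ~100,000/well, to eight half-log concentrations topping at 100 uM.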

[9] = read-out: Paternally Expressed 10 (PEG10), PEG10 (gene 23089); assay: LTEA_HepaRG_PEG10: Life Technologies and Expression Analysis (LTEA) Assay for Paternally Expressed 10 (PEG10) using HepaRG (AID 2283520)
Outline: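 After 48 h exposure of differentiated HepaRG cells (0.5% DMSO vehicle, eight concentrations up to 100 uM, duplicates), PEG10 mRNA was measured by TaqMan qRT-PCR. Values were normalised to endogenous control genes and analysed bidirectionally against vehicle.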

[10] = read-out: Nuclear factor NF-kappa-B p105 subunit (Homo sapiens) (UniProt P19838); assay: LTEA_HepaRG_NFKB1: Life Technologies and Expression Analysis (LTEA) Assay for Nuclear Factor Kappa B Subunit 1 (NFKB1) using HepaRG (AID 2283521)
Outline: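 NFKB1 transcript was measured by TaqMan qRT-PCR on Fluidigm arrays, normalised to three housekeeping genes and fitted in both directions against 0.5% DMSO. HepaRG cells were dosed in duplicate for 48 h in serum-free induction medium, eight half-log steps from 100 uM.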

[11] = read-out: Protein phosphatase 2A (PPP2R4), PTPA (gene 5524); assay: LTEA_HepaRG_PPP2R4: Life Technologies and Expression Analysis (LTEA) Assay for Protein phosphatase 2A (PPP2R4) using HepaRG (AID 2283522)
Outline: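 Using HepaRG cultures maintained in 0.5% DMSO, chemicals are tested 48 h at up to 100 uM in duplicate. Induction or suppression of PPP2R4 mRNA, measured by qRT-PCR, is fitted bidirectionally against the vehicle baseline.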

[12] = read-out: Phosphatase and tensin (PTEN), PTEN (gene 5728); assay: LTEA_HepaRG_PTEN: Life Technologies and Expression Analysis (LTEA) Assay for Phosphatase and tensin (PTEN) using HepaRG (AID 2283523)
Outline: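 Read-out: TaqMan qRT-PCR of PTEN transcript, normalized to three housekeeping genes, fitted in both directions against 0.5% DMSO. Differentiated human HepaRG cultures received chemicals for 48 h, eight-point half-log series topping at 100 uM.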

[13] = read-out: solute carrier (SLC22A1), SLC22A1 (gene 6580); assay: LTEA_HepaRG_SLC22A1: Life Technologies and Expression Analysis (LTEA) Assay for solute carrier (SLC22A1) using HepaRG (AID 2283524)
Outline: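 Transcript level of SLC22A1 quantified by qRT-PCR (normalized to three housekeeping genes) after 48 h chemical exposure of HepaRG cells, eight concentrations up to 100 µM, half-log steps, 0.5% DMSO vehicle. Gain or loss relative to DMSO fitted bidirectionally.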

[14] = read-out: Pyruvate Dehydrogenase Kinase 4 (PDK4), PDK4 (gene 5166); assay: LTEA_HepaRG_PDK4: Life Technologies and Expression Analysis (LTEA) Assay for Pyruvate Dehydrogenase Kinase 4 (PDK4) using HepaRG (AID 2283525)
Outline: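 Readout is qRT-PCR of PDK4 transcript, normalized to three housekeeping genes, with bidirectional fitting against 0.5% DMSO vehicle. Differentiated HepaRG cells were treated 48 h in serum-free induction medium, duplicate wells, eight-point half-log series topping at 100 uM.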

[15] = read-out: NAD(P)H dehydrogenase [quinone] 1 (NQO1), NQO1 (gene 1728); assay: LTEA_HepaRG_NQO1: Life Technologies and Expression Analysis (LTEA) Assay for NAD(P)H dehydrogenase [quinone] 1 (NQO1) using HepaRG (AID 2283526)
Outline: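 In this assay, gene expression is read by qRT-PCR after 48 h exposure of HepaRG cells to eight concentrations (max 100 uM, half-log) in 0.5% DMSO. Each chemical runs in duplicate, and activity is scored relative to vehicle.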

[16] = read-out: Nuclear factor erythroid 2-related factor 2 (Homo sapiens) (UniProt Q16236); assay: LTEA_HepaRG_NFE2L2: Life Technologies and Expression Analysis (LTEA) Assay for Nuclear factor erythroid 2-related factor 2 (NFE2L2) Transcription Factor using HepaRG (AID 2283527)
Outline: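 NFE2L2 transcript level was read by qRT-PCR (housekeeping ACTB/GAPDH/POLR2A normalisation) after 48 h chemical treatment of HepaRG in serum-free induction medium. Duplicate 8-point half-log curves, top 100 uM, 0.5% DMSO vehicle; up- or down-regulation fitted against vehicle.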

[17] = read-out: succinate dehydrogenase complex iron sulfur subunit B (SDHB), SDHB (gene 6390); assay: LTEA_HepaRG_SDHB: Life Technologies and Expression Analysis (LTEA) Assay for succinate dehydrogenase complex iron sulfur subunit B (SDHB) using HepaRG (AID 2283528)
Outline: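 SDHB transcript level read by TaqMan qRT-PCR, housekeeping-normalised (ACTB, GAPDH, POLR2A), after 48 h chemical treatment of plated HepaRG cells; eight concentrations top 100 uM, half-log steps, 0.5% DMSO, duplicates; fitted both directions against DMSO.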

[18] = read-out: Signal transducer and activator of transcription 3 (Homo sapiens) (UniProt P40763); assay: LTEA_HepaRG_STAT3: Life Technologies and Expression Analysis (LTEA) Assay for Signal transducer and activator of transcription (STAT3) using HepaRG (AID 2283529)
Outline: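 STAT3 transcript quantified by qRT-PCR against three housekeeping genes (ACTB, GAPDH, POLR2A), fitted both directions relative to DMSO. HepaRG cultures exposed 48 h to eight half-log concentrations, top 100 uM, 0.5% DMSO, serum-free induction medium.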

[19] = read-out: solute carrier (SLCO1B1), SLCO1B1 (gene 10599); assay: LTEA_HepaRG_SLCO1B1: Life Technologies and Expression Analysis (LTEA) Assay for solute carrier (SLCO1B1) using HepaRG (AID 2283530)
Outline: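 Differentiated human HepaRG cells were exposed for 48 h in serum-free induction medium to eight half-log concentrations, top 100 uM, in 0.5% DMSO. SLCO1B1 mRNA was measured by qRT-PCR, normalized to ACTB, GAPDH and POLR2A, and fitted bidirectionally against DMSO.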

[20] = read-out: sulfotransferase 2A1 (SULT2A1), SULT2A1 (gene 6822); assay: LTEA_HepaRG_SULT2A1: Life Technologies and Expression Analysis (LTEA) Assay for sulfotransferase 2A1 (SULT2A1) using HepaRG (AID 2283531)
Outline: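 HepaRG human liver cells, 48 h exposure in serum-free induction medium to 8 half-log concentrations topping at 100 µM (0.5% DMSO), duplicate wells. SULT2A1 mRNA measured by TaqMan qRT-PCR, normalized to ACTB/GAPDH/POLR2A; bidirectional fit against DMSO.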

Measured: outcome

Nuclear factor erythroid 2-related factor 2 (Homo sapiens), sequence (Q16236 whole entry, looked up): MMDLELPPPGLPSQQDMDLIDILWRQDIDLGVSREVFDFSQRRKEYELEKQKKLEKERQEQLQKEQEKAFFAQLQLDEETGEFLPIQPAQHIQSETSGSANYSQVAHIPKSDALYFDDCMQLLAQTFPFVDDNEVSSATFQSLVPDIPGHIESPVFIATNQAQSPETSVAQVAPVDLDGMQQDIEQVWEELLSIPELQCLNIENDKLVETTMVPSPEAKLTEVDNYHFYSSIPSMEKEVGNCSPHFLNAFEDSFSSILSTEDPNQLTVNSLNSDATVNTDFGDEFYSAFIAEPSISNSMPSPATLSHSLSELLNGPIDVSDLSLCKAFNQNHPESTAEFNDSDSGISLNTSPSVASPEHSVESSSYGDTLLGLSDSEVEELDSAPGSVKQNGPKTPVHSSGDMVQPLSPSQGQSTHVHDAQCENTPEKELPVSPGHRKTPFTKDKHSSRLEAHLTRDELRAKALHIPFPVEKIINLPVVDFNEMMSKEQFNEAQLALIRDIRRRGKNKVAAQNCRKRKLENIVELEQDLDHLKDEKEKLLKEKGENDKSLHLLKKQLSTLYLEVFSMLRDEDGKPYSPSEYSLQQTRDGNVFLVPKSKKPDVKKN
Signal transducer and activator of transcription 3 (Homo sapiens), sequence (P40763 whole entry, looked up): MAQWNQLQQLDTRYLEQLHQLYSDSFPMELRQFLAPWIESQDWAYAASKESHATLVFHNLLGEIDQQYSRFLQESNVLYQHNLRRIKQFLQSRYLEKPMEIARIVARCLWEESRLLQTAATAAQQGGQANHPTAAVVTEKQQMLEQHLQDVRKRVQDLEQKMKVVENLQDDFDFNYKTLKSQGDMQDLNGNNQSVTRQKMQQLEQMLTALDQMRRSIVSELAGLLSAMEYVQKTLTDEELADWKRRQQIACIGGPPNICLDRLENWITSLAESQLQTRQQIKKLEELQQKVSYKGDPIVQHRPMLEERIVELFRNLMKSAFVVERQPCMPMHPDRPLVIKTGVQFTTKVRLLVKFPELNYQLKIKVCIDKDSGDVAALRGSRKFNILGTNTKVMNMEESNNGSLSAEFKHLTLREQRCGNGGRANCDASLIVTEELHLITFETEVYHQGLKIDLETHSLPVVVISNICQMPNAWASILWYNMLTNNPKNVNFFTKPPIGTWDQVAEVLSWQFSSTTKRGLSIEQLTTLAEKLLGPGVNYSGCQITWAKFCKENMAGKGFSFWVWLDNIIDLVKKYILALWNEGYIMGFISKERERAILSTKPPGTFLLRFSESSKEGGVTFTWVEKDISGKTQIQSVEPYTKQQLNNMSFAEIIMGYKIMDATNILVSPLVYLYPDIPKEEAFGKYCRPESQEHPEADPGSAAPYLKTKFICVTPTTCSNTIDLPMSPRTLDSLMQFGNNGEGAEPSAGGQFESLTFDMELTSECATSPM
Nuclear factor NF-kappa-B p105 subunit (Homo sapiens), sequence (P19838 whole entry, looked up): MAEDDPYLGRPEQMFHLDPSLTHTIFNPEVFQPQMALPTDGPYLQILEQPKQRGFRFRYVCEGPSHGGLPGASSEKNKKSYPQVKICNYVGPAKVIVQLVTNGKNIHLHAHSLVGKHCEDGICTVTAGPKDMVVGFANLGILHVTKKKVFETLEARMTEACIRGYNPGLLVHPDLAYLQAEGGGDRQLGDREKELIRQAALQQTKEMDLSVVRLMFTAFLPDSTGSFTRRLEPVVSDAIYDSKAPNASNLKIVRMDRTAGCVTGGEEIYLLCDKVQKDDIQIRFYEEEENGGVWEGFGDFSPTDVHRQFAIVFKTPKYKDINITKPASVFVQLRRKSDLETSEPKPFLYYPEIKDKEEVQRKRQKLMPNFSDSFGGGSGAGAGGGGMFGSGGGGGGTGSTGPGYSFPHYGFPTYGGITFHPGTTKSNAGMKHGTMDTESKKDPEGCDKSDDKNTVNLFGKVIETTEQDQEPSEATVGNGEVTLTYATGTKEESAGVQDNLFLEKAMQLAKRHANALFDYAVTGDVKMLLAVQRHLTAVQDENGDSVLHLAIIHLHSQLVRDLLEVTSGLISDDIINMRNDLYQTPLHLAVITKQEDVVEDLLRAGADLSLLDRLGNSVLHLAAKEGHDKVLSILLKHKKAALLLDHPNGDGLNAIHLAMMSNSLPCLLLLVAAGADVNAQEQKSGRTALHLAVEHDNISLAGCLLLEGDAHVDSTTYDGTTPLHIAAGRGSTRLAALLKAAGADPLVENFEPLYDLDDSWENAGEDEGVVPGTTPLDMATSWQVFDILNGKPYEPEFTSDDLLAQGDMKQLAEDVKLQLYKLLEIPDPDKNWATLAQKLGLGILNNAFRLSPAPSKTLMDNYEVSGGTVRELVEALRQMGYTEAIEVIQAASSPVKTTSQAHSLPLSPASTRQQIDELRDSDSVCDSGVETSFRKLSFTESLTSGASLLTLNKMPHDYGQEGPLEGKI

O=C(CCl)c1ccccc1
inactive: [1] | [2] | [3] | [4] | [5] | [6] | [7] | [8] | [9] | [10] | [11] | [12] | [13] | [14] | [15] | [16] | [17] | [18] | [19] | [20]

O=[N+]([O-])c1ccc(Cl)cc1
inactive: [1] | [2] | [3] | [4] | [5] | [6] | [7] | [8] | [9] | [10] | [11] | [12] | [13] | [14] | [15] | [16] | [17] | [18] | [19] | [20]
